Results filed as inconclusive are left out. For some assays here: Results with a measured potency or affinity are listed apart. Calls of active or inactive are those of the source. Unless noted, how the calls were made is not given here.
Legend:
[1] = molecular target: ATP-dependent translocase ABCB1 (Homo sapiens) (UniProt P08183); test: MDR1 (ABCB1) efflux transporter inhibition, cell-based (AID 377; in the data active means fluorescence slope change above about 50%); conditions: MDR1-expressing cells, fluorescent substrate accumulation slope; stronger effect = higher value; concentration not given here
[2] = polyglutamine-triggered caspase-3 activation inhibitors, cell-based (AID 1583); conditions: polyglutamine-induced caspase-3 activation, cell assay; stronger effect = higher value;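 tested at 10 µM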
[3] = suppressors of polyQ aggregation in yeast, 75Q-TubU reporter (AID 1593); conditions: Yeast 75Q polyglutamine aggregation reporter
[4] = rescue of polyQ-huntingtin neuronal dysfunction in worms, whole organism, C. elegans mechanosensory neurons, N-terminal huntingtin (AID 1599); conditions: touch response, stronger effect = higher value
[5] = inhibitors of mitochondrial cytochrome c release, biochemical, purified mitochondria (AID 1603); conditions: stronger effect = lower value;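 further: mouse liver mitochondria challenged with calcium chloride; signal normalized to the plate average as 100%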
[6] = inhibitors of polyQ protein aggregation (AID 1604); conditions: polyglutamine-induced protein aggregation inhibition assay; stronger effect = higher value; tested at 2.5 µM
[7] = enhancers of glutamate uptake in motor neurons, MN-1 cell line (AID 1612); conditions: MN-1 motor neuron cells, stronger effect = higher value;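 further: tested at 1 µM final; 0% = mean of DMSO vehicle wells on each plate; positive means more glutamate uptake than control and negative means less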
[8] = reducers of polyQ inclusions in PC12 cells, cell-based, NGF-treated PC12, GFPQ80 (AID 1614); conditions: PC12 NGF-treated GFP-polyQ80 inclusion reduction;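 further: lower means fewer inclusions and 0 means no inclusions at all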
[9] = suppressors of polyglutamine aggregation in yeast, 75Q-TubH (AID 1616); conditions: S. cerevisiae 75Q-TubH polyglutamine aggregation suppression; stronger effect = higher value
[10] = hESC survival regulators, cell-based (AID 493140); conditions: human embryonic stem cell survival screen; stronger effect = higher value;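 further: cells exposed to compounds for four days before counting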
[11] = circadian clock period modulators, cell-based, LOPAC library, luminescence reporter (AID 2774); conditions: circadian reporter cells, at 7 µM, actives lie on both sides;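 further: values are relative to mean of DMSO wells on each plate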

Sequence of ATP-dependent translocase ABCB1 (Homo sapiens) (P08183 whole entry, looked up): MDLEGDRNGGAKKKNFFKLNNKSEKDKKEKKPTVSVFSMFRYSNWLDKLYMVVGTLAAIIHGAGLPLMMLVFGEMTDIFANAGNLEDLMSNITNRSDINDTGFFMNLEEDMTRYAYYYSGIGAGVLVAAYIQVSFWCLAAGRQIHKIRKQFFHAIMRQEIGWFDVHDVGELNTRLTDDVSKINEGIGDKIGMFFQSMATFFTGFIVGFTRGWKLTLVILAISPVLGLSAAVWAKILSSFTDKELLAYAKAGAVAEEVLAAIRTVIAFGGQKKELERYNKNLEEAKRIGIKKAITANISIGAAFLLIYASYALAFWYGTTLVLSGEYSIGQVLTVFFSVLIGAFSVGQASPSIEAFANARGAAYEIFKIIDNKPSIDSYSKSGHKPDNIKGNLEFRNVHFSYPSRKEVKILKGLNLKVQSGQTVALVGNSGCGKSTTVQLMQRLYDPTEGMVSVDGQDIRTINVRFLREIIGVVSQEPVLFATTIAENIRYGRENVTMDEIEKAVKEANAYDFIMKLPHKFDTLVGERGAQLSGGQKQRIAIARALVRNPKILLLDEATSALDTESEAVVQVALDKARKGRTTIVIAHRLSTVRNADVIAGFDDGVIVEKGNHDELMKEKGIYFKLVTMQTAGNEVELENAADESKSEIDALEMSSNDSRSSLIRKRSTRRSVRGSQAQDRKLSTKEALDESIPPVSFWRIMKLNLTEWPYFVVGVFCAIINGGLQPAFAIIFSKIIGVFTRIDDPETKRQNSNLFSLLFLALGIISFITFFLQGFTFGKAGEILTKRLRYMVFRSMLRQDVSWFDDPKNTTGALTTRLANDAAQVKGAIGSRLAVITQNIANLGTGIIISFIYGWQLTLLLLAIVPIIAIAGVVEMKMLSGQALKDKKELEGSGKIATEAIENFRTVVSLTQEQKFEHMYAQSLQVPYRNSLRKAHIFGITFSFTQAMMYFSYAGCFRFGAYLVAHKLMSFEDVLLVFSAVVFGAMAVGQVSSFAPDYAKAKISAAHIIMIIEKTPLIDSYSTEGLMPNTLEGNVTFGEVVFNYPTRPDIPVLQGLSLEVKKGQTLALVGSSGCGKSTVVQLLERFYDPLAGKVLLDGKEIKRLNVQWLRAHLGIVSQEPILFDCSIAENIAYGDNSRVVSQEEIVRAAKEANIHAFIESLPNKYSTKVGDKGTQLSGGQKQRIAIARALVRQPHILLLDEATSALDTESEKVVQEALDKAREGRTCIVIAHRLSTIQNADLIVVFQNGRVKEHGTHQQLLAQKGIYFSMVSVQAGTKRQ

Compound	fluorescence slope change [1]	inhibition [2] [%]	score [3]	rescue above control [4]	cytochrome c release ratio [5]	inhibition of aggregation [6] [%]	glutamate uptake change [7] [%]	inclusion score [8]	aggregation suppression score [9]	survival [10]	period change [11]
COc1c2occc2c(OC)c2c(=O)cc(C)oc12	54.2% (active)	3.52	0.76	0	1.14	63.2	-7.03	2	0.597	22.1 (inactive)	–
CCN(CC)CCOCCOC(=O)C1(c2ccccc2)CCCC1	–	-3.33	1.27	-4.04	0.8	94.4	7.48	1.5	1.37	5.08 (inactive)	0.125 h (inactive)
Cn1c(=O)c2c(ncn2CCO)n(C)c1=O	50.2% (active)	-0.98	1.29	-7.41	1.08	56.7	2.77	2	1.2	29.2 (inactive)	–
C[N+]12CCC(CC1)C(OC(=O)C(O)(c1ccccc1)c1ccccc1)C2 (centres undefined)	27.6% (inactive)	10.9	1.31	14.7	1.79	73.8	-0.25	2	1.21	4.17 (inactive)	–
Cc1c(N(C)CS(=O)(=O)O)c(=O)n(-c2ccccc2)n1C	12.6% (inactive)	-33.9	1.22	6.62	0.55	94.4	-8.12	2	1.09	3.25 (inactive)	–
O=C(COc1ccc(Cl)cc1)N1CCN(Cc2ccc3c(c2)OCO3)CC1	134% (active)	60.9	1.15	29.5	1.17	63.9	0.58	2.5	1.39	7.17 (inactive)	–
NS(=O)(=O)c1cc2c(cc1Cl)NC(C(Cl)Cl)NS2(=O)=O (centres undefined)	24.8% (inactive)	12.2	1.03	12.5	1.13	79.6	-0.6	2	1.17	3.33 (inactive)	–
Cc1ccccc1N1C(=O)c2cc(S(N)(=O)=O)c(Cl)cc2NC1C (centres undefined)	79.4% (active)	19.1	1.21	6.73	0.86	4.55	2.13	2	1.18	25.6 (inactive)	–
NS(=O)(=O)c1cc(C(=O)O)c(NCc2ccco2)cc1Cl	19.9% (inactive)	10.9	1.37	-8.35	0.82	3.24	-10.7	2	0.957	10.1 (inactive)	–
COc1cnc(NS(=O)(=O)c2ccc(N)cc2)nc1	9.5% (inactive)	4.47	1.34	-2.23	0.79	77.5	-0.58	2	1.45	4.42 (inactive)	–
O=C(Cn1ccnc1[N+](=O)[O-])NCCO	10% (inactive)	-0.7	1.21	-3.38	0.82	62.1	16.4	2	0.925	5.17 (inactive)	–
CCN(CCCCOC(=O)c1ccc(OC)c(OC)c1)C(C)Cc1ccc(OC)cc1 (centres undefined)	-44.1% (inactive)	24.4	1.51	1.7	0.92	65.1	1.65	2	1.35	13.9 (inactive)	–
CC(=O)NO	25.2% (inactive)	31.8	1.13	-5.59	0.77	58.3	11.3	2	1.09	–	–
O=C(O)CCC(=O)c1ccc(-c2ccccc2)cc1	81% (active)	1.96	-0.44	4.61	1	18.2	6.02	2	-0.185	32.7 (inactive)	–
OCC(O)CN1CCN(c2ccccc2)CC1 (centres undefined)	54.1% (active)	9.99	1.44	10.9	0.72	68.2	0.23	2	1.04	19.2 (inactive)	–
Cc1ccccc1OCC(O)CO (centres undefined)	59.3% (active)	20.6	1.31	-6.62	1.09	70.4	18.9	2	1.74	11.9 (inactive)	–
CC(=O)Nc1ccc(O)cc1	29.1% (inactive)	-1.78	1.1	12.7	1.05	74.9	-4.6	2	1.73	5.25 (inactive)	–
Nc1cc(-c2ccncc2)c[nH]c1=O	8.3% (inactive)	-0.86	1.14	4.19	0.91	17.8	12.5	2	1.17	2.67 (inactive)	–
CC(C)(Oc1ccc(CCNC(=O)c2ccc(Cl)cc2)cc1)C(=O)O	88.6% (active)	-1.59	1.19	-10.8	0.96	61	8.93	2	1.44	15.2 (inactive)	–
CCCCOc1ccc(OCCCN2CCOCC2)cc1	29.5% (inactive)	9.28	1.09	8.67	0.73	65	6.69	2	1.24	2 (inactive)	–
c1ccc(CN(CC2=NCCN2)c2ccccc2)cc1	118% (active)	9.99	1.33	-13.1	1.08	71.4	16	2	1.29	15 (inactive)	–

Reference: PubChem BioAssay
